Measured values from PubChem BioAssay.
Results with a measured potency or affinity are listed apart. The source made the active and inactive calls. No cut-off is given here; in the data, nearly all actives have IC50 up to about 0.98 µM.

Molecular target: Calcium-dependent protein kinase 1 (Plasmodium falciparum (isolate 3D7)) (UniProt P62344)
Test: PfCDPK1 kinase inhibitors, biochemical, TCAMS library (AID 1159585);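 note: inhibitors leave more ATP so luminescence rises with inhibition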
Details: recombinant PfCDPK1, Kinase-Glo ATP depletion luminescence

Sequence of Calcium-dependent protein kinase 1 (Plasmodium falciparum (isolate 3D7)) (P62344 whole entry, looked up): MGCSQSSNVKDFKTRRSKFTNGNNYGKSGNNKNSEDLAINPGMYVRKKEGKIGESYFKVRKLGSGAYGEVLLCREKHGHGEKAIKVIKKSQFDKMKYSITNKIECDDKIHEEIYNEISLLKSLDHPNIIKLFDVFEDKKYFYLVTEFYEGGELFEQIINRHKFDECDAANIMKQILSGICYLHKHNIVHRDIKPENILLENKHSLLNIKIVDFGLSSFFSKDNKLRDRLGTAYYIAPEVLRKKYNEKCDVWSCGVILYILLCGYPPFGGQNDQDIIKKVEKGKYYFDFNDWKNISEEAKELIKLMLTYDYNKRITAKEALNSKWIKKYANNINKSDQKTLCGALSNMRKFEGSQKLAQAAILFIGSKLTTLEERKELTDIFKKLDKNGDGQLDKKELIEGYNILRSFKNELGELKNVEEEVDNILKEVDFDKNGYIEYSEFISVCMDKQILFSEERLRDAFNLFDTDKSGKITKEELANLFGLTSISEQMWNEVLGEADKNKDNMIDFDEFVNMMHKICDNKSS

Question: `COc1cccc(C(=O)[C@H]2C[C@@H]2CN(C)CCC(O)c2ccc(Cl)c(Cl)c2)c1` (stereo not given in full) was tested. Which outcome did it give?
Answer: Its outcome is “inactive”.

Question: Which outcome does the source give for `Cc1ccc(Cn2ncc(N3CCC(N)CC3)c(Cl)c2=O)cc1NC(=O)Nc1ccc(-c2ccccc2)cc1` here?
Answer: Its outcome is “inactive”.

Question: How did the outcome turn out when `CN(C)Cc1ccc(O)c(-c2ccc(C(C)(C)C)cc2)n1` was run?
Answer: The outcome was “inactive”.

Question: With `COc1cc2nc(NCCCN3CCCCC3)nc(NCc3ccccc3)c2cc1OC` as the compound, how does the outcome read?
Answer: Its outcome is “inactive”.

Question: How did the outcome turn out when `CC(C)CCN1CCC(Oc2ccc(NC(=O)c3cccs3)cc2Cl)CC1` was run?
Answer: The outcome was “inactive”.

Question: Which outcome does the source give for `N#Cc1ccc(N[C@@H](CC2CCCCC2)C(=O)N[C@@H]2CCCc3ccccc32)c2ccccc12` here?
Answer: Its outcome is “inactive”.

Question: With `Cc1ccc(NC(=O)c2ccc3ncccc3c2)cc1OC1CCN(Cc2ccc(F)cc2)CC1` as the compound, how does the outcome read?
Answer: Its outcome is “inactive”.

Question: Which outcome does the source give for `CCOc1ccc(-c2nc(NC(=O)COc3ccc(OC)cc3)sc2C)cc1` here?
Answer: The outcome was “inactive”.

Question: `O=C(Nc1ccc2c(c1)CCC2)c1ccc(CN2CCCN(Cc3cccc(O)c3)CC2)cc1` was tested. Which outcome did it give?
Answer: The outcome was “inactive”.

Question: `CN1CCN(c2ccnc3cc4c(cc23)N(C(=O)Nc2ccc(-c3ccncc3)c3ccccc23)CC4)CC1` was tested. Which outcome did it give?
Answer: The outcome was “inactive”.

Question: With `Clc1ccc(OCCC2CCN(CCCCCCN3CCCCC3)CC2)cc1Cl` as the compound, how does the outcome read?
Answer: The outcome was “inactive”.

Question: Which outcome does the source give for `Cc1cc(N2CCCC2=O)ccc1-c1ccc(C(=O)N2CCC(Oc3cccc(Cl)c3)CC2)cc1` here?
Answer: The outcome was “inactive”.

Question: `c1ccc(CCNCc2ccc(-c3cccc(CNc4ccc5ncccc5c4)c3)cc2)cc1` was tested. Which outcome did it give?
Answer: Its outcome is “inactive”.

Question: For `CC(C)(C)OC(=O)N1CCN(c2ccccc2NC(=O)c2cccc(C(F)(F)F)c2Oc2ccc(F)cc2)CC1`, which outcome is on record?
Answer: Its outcome is “inactive”.

Question: How did the outcome turn out when `N#CCCN1CCN(Cc2ccc(-c3ccc(-c4nc5ccc(F)cc5[nH]4)s3)cc2)CC1` was run?
Answer: The outcome was “inactive”.

Question: For `CCOC(=O)NC1=NC(C)(C)N(OCCCOc2cc(Cl)c(Cl)cc2Cl)C(N)=N1`, which outcome is on record?
Answer: The outcome was “inactive”.

Question: `Cc1ccc(-n2c(=O)c3cccnc3n2CC(=O)Nc2cccc(C)c2C)cc1` was tested. Which outcome did it give?
Answer: Its outcome is “inactive”.

Question: With `COc1cccc(NC(=O)Cn2c(C)c(C#N)c3ccccc32)c1` as the compound, how does the outcome read?
Answer: The outcome was “inactive”.

Question: Which outcome does the source give for `CN(C)CC(O)C(O)(c1ccccc1)c1ccc(F)cc1` (stereo not given) here?
Answer: The outcome was “inactive”.

Question: For `Cc1[nH]c(C)c(Cc2ccc(Oc3ccc(OC(F)(F)F)cc3)cc2)c(=O)c1Br`, which outcome is on record?
Answer: The outcome was “inactive”.

Question: `C=CCC(C)n1ncc2c3c(N)nc(N)nc3ccc21` (stereo not given) was tested. Which outcome did it give?
Answer: Its outcome is “inactive”.

Question: Which outcome does the source give for `CC(C)N1CCN(c2ccc(OCCCCN3CCN(c4cccc(Cl)c4Cl)CC3)c(C(F)(F)F)c2)CC1` here?
Answer: Its outcome is “inactive”.

Question: With `FC(F)(F)c1ccc2nc(-c3cccc(-c4cccc(CNCCc5ccncc5)c4)c3)[nH]c2c1` as the compound, how does the outcome read?
Answer: Its outcome is “inactive”.

Question: For `O=C(C=Cc1ccccc1)Nc1ccc(C#CC=Cc2ccc(NC(=O)C=Cc3ccccc3)cc2)cc1`, which outcome is on record?
Answer: The outcome was “inactive”.

Question: Which outcome does the source give for `CC1CN(Cc2ccccc2)CCN1c1ccc(NC(=O)c2cccs2)cc1` (stereo not given) here?
Answer: Its outcome is “inactive”.

Question: `CC1(C)N=C(N)N=C(N)C1c1ccc(Cl)c(Cl)c1` (stereo not given) was tested. Which outcome did it give?
Answer: The outcome was “inactive”.

Question: With `CN1CCC(NCc2ccc(-c3ccc(S(=O)(=O)NCc4ccccc4)cc3)cc2)CC1` as the compound, how does the outcome read?
Answer: The outcome was “inactive”.

Question: `CC(C)CCN1CCC(Oc2cccc(NC(=O)c3ccc(C(F)(F)F)cc3)c2)CC1` was tested. Which outcome did it give?
Answer: Its outcome is “inactive”.

Question: For `Cc1cccc2[nH]c(-c3ccc(-c4cccc(NC(=O)Cc5cnc[nH]5)c4)cc3)nc12`, which outcome is on record?
Answer: The outcome was “inactive”.

Question: How did the outcome turn out when `O=C(Nc1ccccc1N1CCOCC1)c1ncoc1-c1ccccc1C(F)(F)F` was run?
Answer: The outcome was “inactive”.

Question: With `COc1cccc(C2(c3cccc(OC)c3)N=C(N)N(CCCc3ccccc3)C2=O)c1` as the compound, how does the outcome read?
Answer: Its outcome is “inactive”.

Question: For `Cc1cccc2[nH]c(-c3ccc(-c4ccc(CN5CCN(CC6CCCN(C)C6)CC5)cc4)cc3)nc12` (stereo not given), which outcome is on record?
Answer: The outcome was “inactive”.

Question: `O=S(=O)(Nc1ccc(CCN2CCC(N3CCCCC3)CC2)cc1)c1ccc2ccccc2c1` was tested. Which outcome did it give?
Answer: Its outcome is “inactive”.

Question: For `CCCc1ccc(S(=O)(=O)NC2CCN(C(=O)Nc3ccc(I)cc3)CC2)cc1`, which outcome is on record?
Answer: Its outcome is “inactive”.

Question: `CNC(=O)c1cnc(Nc2ccc(N3CCN(C)CC3)c(C)c2)nc1NC` was tested. Which outcome did it give?
Answer: The outcome was “inactive”.

Question: How did the outcome turn out when `C[C@H]1CN(Cc2cccc(-c3cc(CNC(=O)c4cccc(CC5CCN(C)CC5)c4)ccc3F)c2)CCN1C` was run?
Answer: The outcome was “inactive”.

Question: For `C=CCn1c(=N)c(C(=O)NC2CCCCC2)cc2c(=O)n3cccc(C)c3nc21`, which outcome is on record?
Answer: The outcome was “inactive”.

Question: Which outcome does the source give for `O=C(/C=C/c1ccc(Cl)c(Cl)c1)N1CCC(CCN2CCc3[nH]c4ccccc4c3C2)CC1` here?
Answer: The outcome was “inactive”.

Question: With `CCC(C)OC(=O)C1=C(C)NC2=C(C(=O)CC(c3ccc(OC)c(OC)c3)C2)C1c1ccc(O)cc1` (stereo not given) as the compound, how does the outcome read?
Answer: Its outcome is “inactive”.

Question: For `CCc1ccc(N2C(=O)C3C(Cc4ccc(OC(C)(C)C)cc4)NC4(C(=O)N(Cc5ccccc5)c5ccc(F)cc54)C3C2=O)cc1` (stereo not given), which outcome is on record?
Answer: Its outcome is “inactive”.
